Assay results as given in ChEMBL document CHEMBL3988442, “University of Dundee, Small-Polar-MMV Screening Library” (2021).
In all, about 48,000 compounds went through this assay and about 13,000 (27%) showed an effect of 50% or more. This is one part of the list.

Each compound was assayed on Wolbachia pipientis (assay: Anti-Wolbachia Cell-Based Screen). Settings: 5 µM.
Type: functional
Set-up: scale not given: in the data most compounds retested in dose-response had high values

SMILES	Percent Effect
CC(NC(=O)N1CCN(c2ccc(Cl)cc2)CC1)C(=O)N1CCSCC1 (centres undefined)	-1.833%
COc1cc(CNC(=O)Nc2nnc(C(F)(F)F)s2)ccc1O	-18.17%
Cc1cccc2[nH]c(C3CCCN(Cc4ccc(CO)o4)C3)nc12 (centres undefined)	-5.911%
CC(C)c1nc(N2CCC(N3CCCCCC3)CC2)c2cnn(C)c2n1	83.71%
O=S(=O)(Cc1cccc(F)c1)NCC(O)Cc1ccccc1 (centres undefined)	13.38%
Cc1ccc(-c2ncc(C(=O)N3CCCC(CCN)C3)c(O)n2)cc1 (centres undefined)	0.928%
CN(C)CC(=O)N1CC(c2nn(C)c3nccnc23)C1	96.82%
COc1coc(CN2CCCC(CCc3ccccc3C)C2)cc1=O (centres undefined)	-0.7566%
CN1CCN(C(=O)Cc2ccccn2)Cc2cccnc21	-6.313%
CCCn1nc2c(cc1=O)CN(CC(=O)Nc1cc(C)no1)CC2	-28.4%
COc1ccc(NC(=O)N2CCCC(CO)C2)c(C)c1 (centres undefined)	-14.28%
CCc1nc(NCC2CCCN(C(=O)C3CC3)C2)c2cnn(C)c2n1 (centres undefined)	149.3%
CC(C)C(C)(C#N)NC(=O)Cn1nnc(-c2cc3ccccc3o2)n1 (centres undefined)	-0.9006%
CN1CCCC(Cc2ccnc3ccncc23)CC1 (centres undefined)	-6.52%
c1ccc(CN2CCN(c3ccc4nncn4n3)CC2)nc1	81.68%
CN(CCc1ccc2c(c1)CCO2)C1CCS(=O)(=O)CC1	-8.2%
CC(C)NC(=O)C(C(C)C)n1cnc2cc(F)c(F)cc21 (centres undefined)	-2.583%
NC(=O)C(CNC(=O)CCc1ccsc1)Cc1ccc(F)cc1 (centres undefined)	115.1%
CC(C)(C)CN[C@@H]1CO[C@H](CNC(=O)c2cccs2)[C@H]1O	-6.649%
CC(C)(C)n1cc(CNc2ccc(CNS(C)(=O)=O)cc2)cn1	115%
CCC(C)(N)c1nc(=O)c(C)c(C)[nH]1 (centres undefined)	-33.14%
Cc1c(Br)cccc1C(=O)NCC1CCCNC1.Cl (centres undefined)	0.4435%

SMILES	Percent Effect
CN(C)CCNC(=O)c1cc2n(n1)CCN(C(=O)c1ccco1)C2	-13.42%
COc1ccc(CN2CCCCC2c2n[nH]cc2-c2cc(C)no2)cc1.Cl (centres undefined)	84.19%
COc1ncccc1C(=O)N1CCCC(n2ccnc2C)C1 (centres undefined)	125.3%
CC(=O)N(Cc1noc(C)n1)C1CCN(Cc2ccccc2C#N)C1 (centres undefined)	-0.5328%
CCC1c2ccsc2CCN1C(=O)NCCNc1ncccn1 (centres undefined)	9.072%
CN(C)CC1CN(Cc2coc(-c3ccccc3Cl)n2)CCO1 (centres undefined)	-0.3444%
Cn1c(=O)[nH]c(=O)n2c(CC(=O)NCc3ccccc3)cnc12	108.8%
Cc1nc[nH]c1C(=O)N1CCC2(CN(C)C(=O)O2)C1 (centres undefined)	-7.833%
COc1ccc(CN2CCC(c3cc(O)nc(C)n3)C2)c(OC)c1.O=C(O)CC(O)(CC(=O)O)C(=O)O (centres undefined)	122.8%
CCOc1ccccc1NC(=O)Nc1cc(N2CCCC2)ncn1	-20.57%
CN(C)CCCn1ccnc1C1CCCN(c2cc(N)ncn2)C1 (centres undefined)	-5.782%
CC(=O)N1CCOC2(CCCN(Cc3ccc(Cl)c(C(F)(F)F)c3)C2)C1 (centres undefined)	-8.143%
COCC1CCN(Cc2cc(O)c3c(C)ccc(C)c3n2)CC1	5.678%
CC(C)(C)OC(=O)N1CCCC[C@H]1C(=O)NCc1nccs1	1.043%
Cc1noc(C)c1CN(C)CC(=O)/N=c1\cc[nH]n1C(C)C1CC1 (centres undefined)	-5.789%
O=C1NCC(C(=O)Nc2ncc(Cc3ccccc3)s2)N1 (centres undefined)	107.9%
CCOc1ccccc1C(CC(=O)Nc1nc(C)cs1)NC(C)=O (centres undefined)	0.8837%
COC(=O)C1CCN(C(=O)c2cccc(NS(C)(=O)=O)c2C)CC1	5.787%
NC(=O)C1CCN(C(=O)NCc2ccc3c(c2)OCCO3)CC1	2.129%
CC(C)CC(=O)N1CCC2(CC1)OC(C(N)=O)Cn1ccnc12.O=C(O)C(F)(F)F (centres undefined)	113.8%
Nc1cc(C(=O)N2C[C@H]3CC[C@@H]2CN(Cc2cccnc2)C3)ccn1	-14.93%
O=C(c1cccc(Cl)c1)N1CC[C@@H](N2CCC(O)CC2)[C@H](O)C1	-1.425%

SMILES	Percent Effect
NC(=O)C1CN(Cc2c[nH]cn2)CCN(C2CCOCC2)C1 (centres undefined)	-9.995%
CC(C)CNC(=O)Cn1cc(C(N)=O)c(-c2ccccc2)n1	7.305%
CCC[C@@H]1CN(C(=O)c2cnc3ccccc3c2)C[C@H]1NS(C)(=O)=O	-44.49%
Cc1nn(C)cc1CN1CCCC1c1cccc(Nc2nccs2)n1 (centres undefined)	88.47%
CC1CCN(C(=O)c2cccc3ncccc23)CC1	-1.834%
Cl.O=C(c1cccnc1)N1CCC2(CC1)CNc1c(F)cccc12	106.5%
CC(C)N1CCC(CC(=O)NC(C(=O)O)c2ccc(F)cc2)CC1 (centres undefined)	7.704%
Cc1[nH]c2c(C)ccc(C)c2c1CC(=O)NCCNc1cccnc1	0.5336%
CC(C)c1nccn1C1CCCN(C(=O)c2cnc[nH]2)C1 (centres undefined)	-3.09%
O=C1NCCO[C@H]2CN(C(=O)c3cccs3)CC[C@@H]12	-55.85%
CCN(c1ccccc1C(=O)O)S(=O)(=O)c1cccc2cccnc12	-1.145%
COc1ncc(Cl)c(NCc2ccc(C(=O)N(C)C)cc2)n1	-9.459%
Cc1cccc(C(=O)N2CCC3(CC(C(=O)N(C)C(C)C)=NO3)C2)c1 (centres undefined)	115.7%
COc1ccc(N2Cc3nc(=O)[nH]n3C2=O)cc1	-10.45%
O=C(c1csc(-c2cccs2)n1)N1CCCC1Cn1cccn1 (centres undefined)	4.192%
CCC(C)N(C)C(=O)Nc1ccc(N2CCSCC2)cc1C (centres undefined)	-11.87%
Cc1nc(CN2CCO[C@@H]3CN(C(=O)NC(C)C)CC[C@@H]3C2)cs1.O=C(O)C(F)(F)F	-13.31%
c1ccc(-n2cncn2)c(CNCCn2cccn2)c1	-10.78%
Cn1c(C(F)(F)F)nn(CCNC(=O)c2ccccn2)c1=O	-5.949%
O=C(NCCNc1ncccn1)N1CCN(Cc2cccnc2)CC1	-0.1396%
